# Test results: PubChem BioAssay AID1259245 (Vanderbilt High Throughput Screening Facility, 2017)
# Screen size: about 40,000 compounds; about 1,400 (3.5%) were called active.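 How the source made its calls: active means any of four per-well response measures lying three or more SD from its plate-wide compound average, in either direction; inactive means the rest, inconclusive results apart.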 The sample as a whole holds a higher share of actives than the screen did.
# Target: Voltage-dependent calcium channel gamma-2 subunit (Mus musculus) + Glutamate receptor 2 (Rattus norvegicus) (UniProt O88602+P19491)
# Sequence (O88602 whole entry, looked up): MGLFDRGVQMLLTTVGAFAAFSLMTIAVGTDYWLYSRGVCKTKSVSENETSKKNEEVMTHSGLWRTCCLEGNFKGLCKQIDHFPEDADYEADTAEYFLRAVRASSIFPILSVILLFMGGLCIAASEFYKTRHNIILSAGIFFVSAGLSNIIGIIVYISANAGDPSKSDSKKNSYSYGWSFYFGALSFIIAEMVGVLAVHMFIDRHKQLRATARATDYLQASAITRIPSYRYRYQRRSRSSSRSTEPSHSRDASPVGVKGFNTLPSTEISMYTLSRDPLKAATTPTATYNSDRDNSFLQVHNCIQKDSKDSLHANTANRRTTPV
# Sequence (P19491 whole entry, looked up): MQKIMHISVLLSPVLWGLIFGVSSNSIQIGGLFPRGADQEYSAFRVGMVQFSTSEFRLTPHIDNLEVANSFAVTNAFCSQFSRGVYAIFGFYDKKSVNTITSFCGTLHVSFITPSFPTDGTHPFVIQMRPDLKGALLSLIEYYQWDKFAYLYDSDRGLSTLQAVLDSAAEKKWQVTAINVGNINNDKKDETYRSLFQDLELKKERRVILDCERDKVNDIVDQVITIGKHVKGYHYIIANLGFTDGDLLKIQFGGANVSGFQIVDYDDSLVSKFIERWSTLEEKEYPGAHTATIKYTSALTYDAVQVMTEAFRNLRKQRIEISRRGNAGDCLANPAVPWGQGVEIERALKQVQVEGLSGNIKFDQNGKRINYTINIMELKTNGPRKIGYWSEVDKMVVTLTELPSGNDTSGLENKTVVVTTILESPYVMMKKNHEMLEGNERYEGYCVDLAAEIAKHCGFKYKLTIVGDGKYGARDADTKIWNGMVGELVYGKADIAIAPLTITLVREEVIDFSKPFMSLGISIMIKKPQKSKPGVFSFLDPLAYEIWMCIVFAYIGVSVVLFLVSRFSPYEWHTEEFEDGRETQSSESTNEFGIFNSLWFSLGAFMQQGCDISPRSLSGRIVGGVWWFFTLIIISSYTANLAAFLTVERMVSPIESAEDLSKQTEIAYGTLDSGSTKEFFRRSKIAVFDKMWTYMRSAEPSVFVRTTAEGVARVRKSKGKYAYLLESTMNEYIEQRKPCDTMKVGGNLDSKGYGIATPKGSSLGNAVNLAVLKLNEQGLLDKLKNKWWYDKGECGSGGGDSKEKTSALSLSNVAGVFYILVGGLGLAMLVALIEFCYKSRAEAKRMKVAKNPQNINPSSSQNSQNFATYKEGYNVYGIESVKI
# Assay: modulators of GluA2-stargazin AMPA receptor complexes, primary screen, cell-based, membrane potential dye (AID 1259245)
# Details: HEK293 GluA2+stargazin, membrane potential dye (FDSS), glutamate EC50, at 30 µM, hits were called plate by plate, in both directions; compound max-min signal: compound-alone response (agonism); glutamate slope, % of max: measured here: glutamate response slope, % max
Compound,compound max-min signal,"glutamate response, % of max","glutamate slope, % of max [%]"
COC(=O)c1ccc(CSc2cc(N3CCN(c4ccccc4F)CC3)ncn2)o1,0.0593,58.6% (active),59.5
COCCNC(=O)c1ccc(Oc2c(C)oc3cc(OC)ccc3c2=O)cc1,0.0907,9.44% (inactive),21.9
O=C(CSCc1ccccc1)Nc1ccccc1F,0.0999,23.2% (inactive),36.5
COc1ccc(CC(=O)Nc2ccc3c(c2)N(S(=O)(=O)c2ccccc2)CCC3)cc1,0.0777,49% (inactive),74.3
Cn1nc(NC(=O)c2ccc3c(c2)OCO3)c2c1NC(=O)CC2c1cccs1 (stereo unspecified),0.101,34.8% (inactive),53.9
CCCC(CCC)C(=O)N1CCN(c2ncnc3c2nnn3-c2ccc(OC)cc2)CC1,0.0796,50.3% (inactive),57.2
O=C(NCCNc1ccc(Nc2ccncc2)nn1)c1cccc2ccccc12,0.274,30.8% (inactive),57.7
CC1CC(=O)Nc2c1c(NC(=O)c1ccc3c(c1)OCO3)nn2C (stereo unspecified),0.11,23.6% (active),38.4
COc1cn(CC(=O)Nc2ccc3c(c2)OCO3)c(CSc2nnnn2C)cc1=O,0.0535,23.6% (inactive),48.2
O=C(NCCN1CCOC(c2ccccc2)C1)c1c(F)cccc1F (stereo unspecified),0.0396,14.5% (inactive),32.8
CCS(=O)(=O)N1CCCc2ccc(NS(=O)(=O)c3cc(C)c(C)cc3OC)cc21,0.0618,43.6% (inactive),69.1
CCn1nnc2c(N3CCN(CC(=O)Nc4c(C)cc(C)cc4C)CC3)ncnc21,0.0423,21.5% (inactive),39.9
COc1ccc(S(=O)(=O)N2CCN(c3ccc4nncn4n3)CC2)cc1C,0.114,18.4% (inactive),44.4
CCSc1ccccc1C(=O)NCC(O)(c1ccccc1)C1CC1 (stereo unspecified),0.0554,28.7% (active),57.8
O=C(NCc1ccc(Cl)cc1)C(=O)NCc1c(F)cccc1F,0.122,54.4% (inactive),66.8
COc1ccc(OC)c2sc(N(CCN3CCOCC3)C(=O)c3cccc(F)c3)nc12,0.177,47.1% (inactive),60.4
COc1cc(C(=O)Nc2nnc(-c3ccc(SC)cc3)o2)cc(OC)c1OC,0.0956,30.8% (inactive),51.3
CCOc1ccc(-c2ccc(=O)n(CCCC(=O)Nc3cc(Cl)ccc3OC)n2)cc1,0.0223,14.7% (inactive),28.2
COc1cc(NS(=O)(=O)c2ccc(NC(=O)c3ccc(S(=O)(=O)N4CCOCC4)cc3)cc2)ncn1,0.0995,43.4% (inactive),72.4
COc1cccc(-n2nnc3c(N4CCN(C(=O)c5c(OC)cccc5OC)CC4)ncnc32)c1,0.0804,29.1% (inactive),53.7
COc1ccc(NC(=O)C(=O)Nc2cc([N+](=O)[O-])ccc2C)cc1OC,0.325,62.6% (active),80.6
COCCNC(=O)Cn1cc(-c2nnc(C)o2)c2ccccc21,0.0888,38.9% (inactive),57.5
O=C(Nc1sc2ccccc2c(=O)c1-c1ccc2c(c1)OCO2)c1ccco1,0.14,24.9% (inactive),55.4
COc1ccc(Cl)c2sc(N(CCCN3CCOCC3)C(=O)c3ccno3)nc12,0.17,19.9% (active),29.3

Compound,compound max-min signal,"glutamate response, % of max","glutamate slope, % of max [%]"
C=CCOC(=O)COc1ccc2c(c1)O/C(=C\c1cc(OC)ccc1OC)C2=O,0.106,58.4% (inactive),60.4
COCC(=O)Nn1cnc2c(cnn2C(C)(C)C)c1=O,0.121,-2.09% (active),5.77
O=C(CCc1ccccc1)NCCS(=O)(=O)N1CCN(Cc2ccccc2)CC1,0.0536,24.3% (inactive),47.7
CCOc1ccc(C)cc1S(=O)(=O)Nc1cc(Cl)ccc1O,0.184,20.5% (inactive),42.7
CCCC(CCC)C(=O)Nc1cc(C)nn1-c1nc2c(cnn2-c2cccc(Cl)c2)c(=O)[nH]1,0.134,34% (inactive),47.5
COc1cc([N+](=O)[O-])ccc1NC(=O)c1ccccc1NS(=O)(=O)c1ccccc1,0.141,22.1% (active),34.2
COc1ccc2cc(CNc3ccccc3)c(=O)n(CC(=O)Nc3ccccc3OC)c2c1,0.0876,-1.71% (active),4.4
COc1cc(NS(=O)(=O)c2ccccc2F)ccc1N1CCCCC1=O,0.0504,15.5% (inactive),35.3
COc1ccc(OC)c2sc(N(CCN3CCOCC3)C(=O)c3cccs3)nc12,0.221,45.8% (inactive),65.3
O=C(NCC(O)(c1ccccc1)C1CC1)c1ccccc1Br (stereo unspecified),0.0722,13.9% (inactive),40
Cc1cc(C)c2c(n1)sc1c(=O)n(CC(=O)Nc3ccccc3Br)cnc12,0.125,47% (inactive),70.2
Cn1cccc1C(CNC(=O)C(=O)Nc1ccccc1F)N1CCOCC1 (stereo unspecified),0.0712,30.1% (inactive),55
CCc1nc2sc(C(c3ccc(F)c(F)c3)N3CCN(C(C)=O)CC3)c(O)n2n1 (stereo unspecified),0.111,52.6% (inactive),74.4
CN(C)C(CNC(=O)C(=O)Nc1ccc2c(c1)OCCO2)c1cccn1C (stereo unspecified),0.0533,30.5% (inactive),63.5
COc1cccc(CNC(=O)C(=O)Nc2cc([N+](=O)[O-])ccc2C)c1,0.135,41.7% (inactive),61.5
COc1ccc2nc(N(CCN3CCOCC3)C(=O)c3ccccc3S(C)(=O)=O)sc2c1,0.0288,22.5% (inactive),42.4
CC(C)Oc1ccc(C(=O)Nc2ccc3oc(=O)ccc3c2)cc1,0.17,41.9% (inactive),61.4
COc1ccc(NC(=O)COc2ccccc2F)cc1N1CCCCC1=O,0.0429,20.8% (inactive),35.3
CCS(=O)(=O)N1CCCc2cc(NS(=O)(=O)c3cc(C)c(OC)c(C)c3)ccc21,0.0675,32.7% (active),46.4
CCc1ccc(NC(=O)Cn2c(=O)c3c(N4CCN(C(C)=O)CC4)ccnc3n(C)c2=O)cc1,0.159,32.2% (active),55.8
Cc1ccc(C(=O)Nc2ccc(SCC(=O)NCc3ccc4c(c3)OCO4)nn2)cc1,0.0549,27.8% (inactive),49.8
Cc1cc(C)n(CCNC(=O)c2nc(-c3cnccn3)no2)n1,0.147,48.6% (inactive),86.3
O=C(Nc1ccc(N2CCCS2(=O)=O)cc1)c1ccc([N+](=O)[O-])cc1,0.0338,28.1% (inactive),51.8
